About 120 (0.44%) of roughly 27,000 compounds were called active. No stated cut-off is given here; in the data, active means inhibition above about 20%; inconclusive means no clear call, values can overlap the other calls; inactive means below that. The sample as a whole holds a higher share of actives than the screen did.

As usually defined, the inhibition is the drop in the measured response relative to a control, in per cent.

The assay deals with Serine/threonine-protein kinase 33 (Homo sapiens) (UniProt Q9BYT3). Put plainly: STK33 kinase inhibitors, primary screen, biochemical, luminescence, ADP-Glo, MBP substrate (AID 2322). Particulars: at 12.5 µM, stronger effect = higher value. For orientation: ADP-Glo first removes unused ATP, then detects ADP through luciferase.
Chain of Serine/threonine-protein kinase 33 (Homo sapiens) (Q9BYT3 whole entry, looked up): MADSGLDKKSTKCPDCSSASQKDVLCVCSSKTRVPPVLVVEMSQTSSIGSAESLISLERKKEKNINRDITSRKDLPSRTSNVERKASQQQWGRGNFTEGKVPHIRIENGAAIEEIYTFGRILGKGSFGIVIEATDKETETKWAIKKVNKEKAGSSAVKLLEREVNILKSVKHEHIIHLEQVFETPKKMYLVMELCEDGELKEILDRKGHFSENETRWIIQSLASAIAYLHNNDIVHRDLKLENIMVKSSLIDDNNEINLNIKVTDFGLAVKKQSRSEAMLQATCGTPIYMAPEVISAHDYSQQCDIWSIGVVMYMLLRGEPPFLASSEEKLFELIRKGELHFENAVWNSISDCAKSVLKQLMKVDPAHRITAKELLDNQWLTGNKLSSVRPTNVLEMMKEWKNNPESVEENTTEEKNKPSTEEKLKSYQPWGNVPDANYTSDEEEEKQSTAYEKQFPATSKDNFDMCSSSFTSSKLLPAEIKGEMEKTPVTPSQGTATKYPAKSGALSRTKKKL
Take `C[C@H]1CN([C@@H](C)CO)C(=O)CCCn2cc(nn2)CO[C@@H]1CN(C)S(=O)(=O)c1ccc(-c2ccccc2)cc1`: the inhibition was -9.48% (inactive). As for `C[C@H]1CN([C@@H](C)CO)C(=O)c2cc(NC(=O)CCN3CCOCC3)ccc2O[C@@H]1CN(C)C(=O)Nc1ccc(C(F)(F)F)cc1`, the inhibition was -0.787% (inactive). Under `Cc1ccc([N+](=O)[O-])cc1NC(=O)CSc1nnc(-c2ccncc2)n1C` stands -0.493% (inactive); under `CCc1ccccc1NC(=O)COc1cc(O)c2c(=O)cc(-c3ccccc3)oc2c1`, 6.95% (inactive); under `COc1cccc(NC(=O)N(C)C[C@@H]2OCc3cn(nn3)CCCC(=O)N([C@@H](C)CO)C[C@H]2C)c1`, -4.73% (inactive). The value for `CCc1cc(C(=O)OC)c(NC(=S)Nc2ccc(OC)cc2[N+](=O)[O-])s1` was 2.32% (inactive).

Consider `C[C@H](CO)N1C[C@H](C)[C@H](CN(C)C)Oc2ncc(/C=C/c3ccccc3)cc2C1=O`, for which the inhibition is -3.66% (inactive). The value for `COc1ccc(-c2nnc(SCC(=O)O)n2-c2ccccc2)cc1OC` was 0.684% (inactive). The value for `COc1cc2c(cc1NC(=O)C1CCC(=O)N1S(=O)(=O)c1ccc(C)cc1)oc1ccccc12` (stereo not given) was -1.01% (inactive); that for `Cc1nnc2sc(-c3cccc(NC(=O)C(C)Oc4ccc(Cl)cc4Cl)c3)nn12` (stereo not given) was 1.75% (inactive); that for `O=C(COc1ccc2ccccc2c1Br)NCCN1CCOCC1` was 0.329% (inactive). Under `NCCCC[C@@H]1NC(=O)[C@@H]2C[C@H](C(=O)NCc3ccc(F)cc3)[C@H](c3ccc(O)cc3)N2C1=O` stands -1.29% (inactive).

In the case of `Cc1ccc(N(C(C)C(=O)Nc2ccc(F)c(Cl)c2)S(C)(=O)=O)cc1C` (stereo not given), the inhibition was -3.25% (inactive). Under `COc1ccccc1CC(=O)Nc1ccc(-c2nnc(-c3ccc(C)cc3)o2)cc1` stands 6.73% (inactive); under `C[C@@H]1CN([C@@H](C)CO)C(=O)CCCn2cc(nn2)CO[C@@H]1CN(C)S(=O)(=O)c1cccc(F)c1`, -2.04% (inactive); under `C[C@@H]1CN([C@H](C)CO)C(=O)Cc2cc(NS(C)(=O)=O)ccc2O[C@@H]1CN(C)C(=O)Nc1ccc2c(c1)OCO2`, 1.61% (inactive). Under `O=C(COc1ccc2c(=O)c(-c3ccccc3)coc2c1)Nc1ccc(F)cc1` stands 1.18% (inactive); under `CCOC(=O)c1c(NC(=O)C2(C)Cc3ccccc3C(=O)O2)sc2c1CCCC2` (stereo not given), 0.582% (inactive); under `C=CCn1c2ccccc2c2nnc(SCC(=O)N3c4ccccc4Sc4ccccc43)nc21`, -0.993% (inactive). Under `Cc1cc(OCc2nc3ccccc3s2)ccc1NC(=O)c1cccc(F)c1` stands 0.681% (inactive); under `CC(=O)c1cccc(N(CC(=O)Nc2ccccc2C(F)(F)F)S(C)(=O)=O)c1`, 0.774% (inactive); under `CN(CC(=O)Nc1ccc(C#N)cc1)S(=O)(=O)c1ccc(Cl)cc1`, 4.42% (inactive). With `COc1cccc(-c2cnc3c(c2)C(=O)N([C@H](C)CO)C[C@H](C)[C@H](CN(C)Cc2ccncc2)O3)c1`, the inhibition was -1.09% (inactive). Under `COc1ccc(NC(=O)CSc2nnc(-c3ccc(Br)cc3)n2C)cc1` stands -2.11% (inactive). The value for `O=C(CSc1nc2c(c(C(F)(F)F)n1)CCCC2)N1c2ccccc2Sc2ccccc21` was 2.75% (inactive); that for `COc1cc(Cl)c(C)cc1NC(=O)CSc1nnnn1-c1ccccc1` was -5.72% (inactive); that for `Cc1ccnc(NC(c2cccc(Br)c2)c2ccc3ccc(C)nc3c2O)c1` (stereo not given) was -1.5% (inactive). The value for `CCc1c(O)nc(SCC(=O)Nc2ccc(OC)cc2)n(-c2ccccc2C)c1=O` was -1.3% (inactive); that for `O=S(=O)(c1ccc(F)cc1)c1nc(-c2ccccc2Cl)oc1NCc1ccco1` was 4.44% (inactive). `CCn1c(SCC(=O)c2ccc(OC)cc2)nnc1-c1ccc(Cl)cc1Cl`: the inhibition was -3.02% (inactive). Under `C[C@H](CO)N1C[C@H](C)[C@@H](CN(C)S(=O)(=O)c2ccc(F)cc2)OCc2cnnn2CCCC1=O` stands 3.05% (inactive); under `O=C(c1cc([N+](=O)[O-])ccc1NCc1cccnc1)N1CCOCC1`, 0.472% (inactive).

With `Cc1noc(C)c1NC(=O)Nc1ccc2c(c1)C(=O)N([C@H](C)CO)C[C@H](C)[C@@H](CN(C)C(=O)Nc1ccc(C(F)(F)F)cc1)O2`, the inhibition was 3.9% (inactive). Under `COc1ccc(NC(=O)O[C@@H](c2ccc(OCCO)cc2)[C@@H](C)CCO)cc1` stands 0.388% (inactive). Under `COc1ccc(/C=C/C(=O)O[C@@H]2[C@@H](OC(=O)/C=C/c3ccc(OC)cc3)[C@H](C)O[C@@H](O[C@H]3[C@@H]4C=CO[C@@H](O[C@@H]5O[C@H](CO)[C@@H](O)[C@H](O)[C@H]5O)[C@@H]4[C@@]4(CO)O[C@@H]34)[C@@H]2OC(C)=O)cc1` stands -0.911% (inactive). Under `CC(C)[C@H](CO)Nc1nc(Nc2cc(N)cc(Cl)c2)c2ncn(C(C)C)c2n1` stands 89.6% (active); under `O=C(CC(NC1CCCC1)C(=O)O)Nc1cccc(Cl)c1` (stereo not given), -4.61% (inactive); under `CCOC(=O)c1c(NC(=O)CSc2ncn[nH]2)sc2c1CCC2`, 3.47% (inactive). Regarding `CN(CC(=O)Nc1ccc(Cl)c(Cl)c1)S(=O)(=O)c1ccc2ccccc2c1`, the inhibition is 0.105% (inactive). The value for `CCCC(O)C#Cc1cnc2c(c1)C(=O)N([C@H](C)CO)C[C@H](C)[C@H](CN(C)S(=O)(=O)c1ccc(C#N)cc1)O2` (stereo not given in full) was 2.14% (inactive); that for `COc1ccc(C(=O)N(Cc2nc(-c3ccccc3)no2)C(C)C)cc1[N+](=O)[O-]` was -9.54% (inactive). As for `COc1ccccc1NC(=O)c1c(NC(=O)c2cccnc2)sc(C)c1C`, the inhibition is 4.55% (inactive). In the case of `COc1cc2c(cc1NC(=O)CN(C)S(=O)(=O)c1ccc(Br)cc1)oc1ccccc12`, the inhibition is -2.44% (inactive). Under `Cc1cc(C)c2oc(-c3cccc(NC(=O)COc4ccc(Br)cc4)c3C)nc2c1` stands 5.61% (inactive); under `COC(=O)c1sccc1NC(=O)COc1cc(C)ccc1Cl`, 6.51% (inactive); under `CCn1c(SCC(=O)Nc2cc(Cl)c(Cl)cc2Cl)nnc1-c1cc(Br)ccc1O`, -2.32% (inactive). The value for `CCn1c(SCC(=O)c2ccc(OC)cc2)nnc1-c1ccccc1F` was -0.529% (inactive); that for `Cc1cc(C)cc(OCC(=O)Nc2cccc(-c3nnc(-c4ccccc4)o3)c2)c1` was 4.59% (inactive); that for `CCOC(=O)c1sc(NC(=O)c2cc(C)on2)c(C(=O)OCC)c1C` was -1.02% (inactive).

Regarding `COC(=O)c1cc(NC(=O)Cc2ccccc2[N+](=O)[O-])ccc1Cl`, the inhibition is 1.83% (inactive).
